Here are results for eleven molecules from the supplement of paper PMC11383364.

In this assay the test system is SUM149. Kind of assay: percent difference in area under dose-response curve of relative cell number, RPMI vs HPLM; higher = drug relatively more effective in HPLM than RPMI (negative = less effective in HPLM). The note with it: treatment time: 72 h; dose range: 10-point, 1 nM to 20 µM; media compared: RPMI vs HPLM.
As to `Nc1ncn([C@H]2C[C@H](O)[C@@H](CO)O2)c(=O)n1` [Decitabine], the “percent difference in area under dose-response curve” value (“percent difference in area” for short) was -25.4%.

Consider `CC(C)c1onc(-c2c(Cl)cccc2Cl)c1COc1ccc(/C=C/c2cccc(C(=O)O)c2)c(Cl)c1`, for which the “percent difference in area” value was found to be 7.59%.

Take `c1ccc(Cn2c(-c3ccc(OC[C@H](C4CCNCC4)n4c(-c5ccccc5)nc5ccccc54)cc3)nc3ccccc32)cc1` [Deltarasin]: the “percent difference in area” value is -7.63%.

For the molecule `COc1cc([C@@H]2c3cc4c(cc3[C@@H](O[C@@H]3O[C@@H]5CO[C@@H](c6cccs6)O[C@H]5[C@H](O)[C@H]3O)[C@H]3COC(=O)[C@H]23)OCO4)cc(OC)c1O` [Teniposide], the “percent difference in area” value was -42.7%.

`CN1CCN(c2cccc(Nc3nc4c(-c5ccc(S(C)(=O)=O)cc5)cccn4n3)c2)CC1`: the “percent difference in area” value was -13.7%.

As to `CC(=O)O[C@]1(C(C)=O)CC[C@H]2[C@@H]3C[C@H](C)C4=CC(=O)CC[C@]4(C)[C@H]3CC[C@@]21C` [Medroxyprogesterone_acetate], the “percent difference in area” value was determined as 0.646%.

On to `CCC[C@H](Nc1nc(-c2ccc(NC(=O)NCC)c(OC)c2)ncc1C)c1cccnc1`, for which the “percent difference in area” value is -15.1%.

Consider `O=C(Nc1c[nH]nc1-c1nc2ccc(CN3CCOCC3)cc2[nH]1)NC1CC1`, for which the “percent difference in area” value is -10.6%.

For `CN1CCN(c2ccc(OC(F)(F)F)c(Nc3ncc4c(n3)-c3c(c(C(N)=O)nn3CCO)CC4)c2)CC1`, the “percent difference in area” value was -12.8%.

Take `CN(c1ncccc1CNc1nc(Nc2ccc3c(c2)CC(=O)N3)ncc1C(F)(F)F)S(C)(=O)=O`: the “percent difference in area” value is -16.2%.

As for `CC[C@@H]1C(=O)N(C)c2cnc(Nc3ccc(C(=O)N[C@H]4CC[C@H](N5CCN(CC6CC6)CC5)CC4)cc3OC)nc2N1C(C)C`, the “percent difference in area” value is -16.8%.
